The list is not random: actives were taken first. Their share in the collection is about 4.3%.
BoNT A protease = BoNT A light chain protease inhibition; AID 588499; multiplex microsphere protease substrate cleavage, flow cytometry; inhibition, % at 10 µM; 360,000 tested, 0.17% active; further: plate controls were buffer without enzyme for full effect and enzyme alone for no effect
Anthrax LF inh2 = anthrax lethal factor protease inhibition | P15917 | multiplex microsphere protease cleavage assay, LF | inhibition, % at 10 µM | 360,000 tested, 0.12% active | AID 588501; further: plate controls were buffer without enzyme for full effect and enzyme alone for no effect
PfHsp40 yeast = rescue of PfHsp40-mediated yeast toxicity. 340,000 tested, 0.68% active. AID 504582. growth rescue, % at 12.5 µM. S. cerevisiae expressing PfHsp40, growth rescue, ATP luminescence; in the data active means growth rescue above about 28%, passing the limit was not always enough; inconclusive means no clear call, values can overlap the other calls;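 further: yeast W303a lacking pdr1 and pdr3 grown in galactose medium; growth measured after three days at 30 °C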
BoNT F protease = inhibitors of Botulinum neurotoxin F light chain protease; 360,000 tested, 0.22% active; inhibition, % at 10 µM; Multiplex microsphere protease cleavage assay, flow cytometry; AID 588497; in the data active means inhibition above about 35%, passing the limit was not always enough; inconclusive means no clear call, values can overlap the other calls; further: plate controls were buffer without enzyme for full effect and enzyme alone for no effect
Bead autofluor = counter-screen for toxin protease inhibitors: compound fluorescence; 360,000 tested, 3.1% active; compound autofluorescence counterscreen, microsphere flow cytometry; stronger effect = higher value; fluorescence intensity (no concentration beside the values); in the data active means fluorescence intensity above about 16000; inconclusive means no clear call, values can overlap the other calls
MazEF act = MazEF (E. coli) toxin RNase activation. P0AE70. FAM/BHQ RNA-DNA oligo cleavage fluorescence, 5 h. activation, % at 20 µM. 350,000 tested, 0.32% active. AID 504720; in the data active means activation above about 50%
Target sequence (P0AE70 whole entry, looked up): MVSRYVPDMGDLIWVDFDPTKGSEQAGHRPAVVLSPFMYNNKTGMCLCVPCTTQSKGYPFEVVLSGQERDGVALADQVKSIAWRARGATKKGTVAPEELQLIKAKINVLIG
The depositor's hits bear a star; ? = inconclusive; / = not tested or not shown; + = active, no number; ! = not active in a repeat. Unless noted, no stated cut-off is given here; in the data, active means inhibition above about 30%; inconclusive means no clear call, values can overlap the other calls; inactive means below that.

SMILES | BoNT A protease | Anthrax LF inh2 | PfHsp40 yeast | BoNT F protease | Bead autofluor | MazEF act
COc1cccc2nc3c(C(=O)NCCN(C)C)cccc3cc12 | 1.9 | 2.6 | -1.2 | -14.4 | 3587 | -10.3
COc1ccc(CC(=O)Nc2ccc(OC)c(NC(=O)c3ccco3)c2)cc1 | -0.3 | -2.2 | 0.4 | -24.5 | 4786 | -0.6
CCC(C)(C)C1CCc2[nH]nc(C(=O)NCc3ccc(OC)cc3)c2C1 (stereo not drawn) | 0.2 | -3.6 | -0.1 | 2.4 | 3494 | 3.1
COc1ccc(-c2c(C)n([O-])c(C)c(-c3ccccc3)[n+]2=O)cc1OC | 2.1 | -3.3 | 2.0 | 4.0 | 21301* | 3.6
C=CCN1C(=O)C(C(C)CC)NC1=S (stereo not drawn) | ? | -5.2 | -0.1 | 7.7 | 18817* | -2.6
O=C1CCCN1CC(O)CS(=O)(=O)c1ccc(Cl)cc1 (stereo not drawn) | 1.2 | 0.9 | -0.4 | 0.4 | 22765* | 2.2
COc1cccc(NC(=O)CN2CCC(C)CC2)c1 | ? | 0.0 | 0.7 | -0.3 | 22557* | 1.9
CC1(C)CC(=O)C=C(Nc2ccccn2)C1 | ? | -0.7 | -1.2 | 0.4 | 21302* | -3.1
CN(C(=O)Nc1ccc(Cl)cc1)c1c2c(nn1C)CCCC2 | ? | -3.3 | -2.9 | -6.5 | 23809* | 1.6
COc1ccccc1N1CCN(Cc2ccccc2Cl)CC1 | -3.4 | -8.7 | 1.3 | -6.7 | 23767* | -0.9
O=C1NCN(C2CCCCC2)CN1 | 0.5 | 3.2 | 1.6 | 1.0 | 4090 | 7.3
Cc1ccc(C(=O)N2CC(C)OC(C)C2)cc1S(=O)(=O)N1CCCCC1 (stereo not drawn) | -0.2 | 3.2 | -0.6 | 0.1 | 3742 | 1.5
CCOC(=O)N1CCN(C(=S)NC(C)(C)C)CC1 | -2.1 | -0.6 | 1.7 | -4.3 | 22858* | 0.7
COc1ccccc1NC(=O)NNC(=O)c1ccncc1 | -0.5 | -0.9 | 0.1 | -4.5 | 3823 | 1.0
Cc1cccc(-c2cc3nc(-c4ccccc4)cc(=O)n3[nH]2)c1 | -0.1 | 16.9 | 1.3 | 17.2 | 2855 | 6.2
NC(=O)C1CCN(c2nc(C3CC3)nc3c2nnn3Cc2ccccc2)CC1 | -0.8 | -7.7 | 0.9 | -11.3 | 8526 | 2.9
Cc1cc(C)nc(N2CCCC(C(=O)Nc3nc4ccc(S(C)(=O)=O)cc4s3)C2)n1 (stereo not drawn) | 2.5 | 1.1 | 1.5 | 0.9 | 22009* | -1.2
O=C1C2CC=C(Cl)CC2C(=O)N1CCC[n+]1ccccc1 (stereo not drawn) | ? | -1.0 | -1.9 | 1.7 | 19255* | -7.4
COc1ccc(/C=c2\s/c(=C/C(=O)c3ccc(C)cc3)[nH]c2=O)c(OC)c1 | 1.7 | -2.7 | -0.8 | -10.9 | 2696 | +
CCn1c(SCC(=O)Nc2nc(C)c(C)s2)nnc1-c1cccnc1 | -4.9 | -1.0 | -0.8 | -6.5 | 17323* | -6.1
CCN(Cc1ccccc1)C(=O)CSc1ncn[nH]1 | -0.1 | 2.1 | 1.4 | 4.2 | 5701 | -0.5
Cc1cccc(NC(=O)Cn2cccc2)c1 | -1.5 | -2.0 | 1.7 | -1.9 | 20306* | 3.7
COc1ccccc1NC(=O)CSc1nnc2ccc(-c3ccccn3)nn12 | 5.4 | 8.2 | 0.0 | 11.4 | 4317 | -11.1
CCOc1ccccc1OCc1nn2c(COc3ccccc3)nnc2s1 | 0.9 | -0.6 | 0.8 | -0.2 | 16185* | 8.0
O=C(Nc1ccccc1)N1CCn2c1nc1ccccc12 | -0.6 | -2.2 | 2.1 | -3.2 | 4462 | -7.6
SMILES | BoNT A protease | Anthrax LF inh2 | PfHsp40 yeast | BoNT F protease | Bead autofluor | MazEF act
O=C(Cc1cccc(NC(=O)C2CCN(S(=O)(=O)c3cccc([N+](=O)[O-])c3)CC2)c1)Nc1cccc(C(=O)N2CCOCC2)c1 | 0.2 | -5.1 | -1.0 | -2.2 | 3881 | 4.2
Cc1ccc(Nc2nc(-c3ccc(S(=O)(=O)N4CCCC4)cc3)cs2)cc1C | -4.4 | -4.6 | -1.2 | -8.8 | 25361* | 1.4
Cc1nc(SCC(=O)NC(=O)NCc2ccccc2)nc(C)c1C | 0.0 | -1.4 | -0.2 | -11.3 | 3890 | -4.7
O=C(Cn1cnc2sc3c(c2c1=O)CCCC3)NCC(=O)Nc1c(F)cc(F)cc1Br | -1.6 | 0.2 | -1.2 | -2.3 | 6591 | -16.4
O=S(=O)(N=S(N1CCCCC1)N1CCCCC1)c1ccccc1 | ? | 1.1 | 0.7 | 1.9 | 19826* | 5.0
CCOC(=O)N1C(=O)C2(CCCCC2)N(c2ccccc2Cl)C1=S | -0.1 | -0.9 | 283.9* | -5.1 | 2429 | -0.1
Cc1ccc2nsnc2c1NS(=O)(=O)c1c(C)ccc2nsnc12 | -3.4 | -0.2 | -1.2 | -7.0 | 22309* | 16.0
Cc1ccc(/C(N)=N/OC(=O)CCC2CCCCC2)cc1 | -1.6 | -2.3 | 0.5 | -5.3 | 16562* | -1.8
Cc1c(NC(=O)c2ccc(N(C)S(C)(=O)=O)cc2)c(=O)n(-c2ccccc2)n1C | -2.4 | -4.8 | 0.6 | -15.2 | 6194 | 2.5
COC(=O)c1ccccc1NC(=O)Oc1ccc(F)cc1 | -1.2 | -3.2 | -1.2 | -2.8 | 16560* | -4.2
CC(=O)OCc1c(C(F)(F)F)nn(C)c1Oc1cccc(C(F)(F)F)c1 | -0.5 | -1.3 | -1.4 | 1.1 | 16385* | -1.8
CCCN(CCC)S(=O)(=O)c1ccc(NS(=O)(=O)c2ccc(F)cc2)cc1 | -2.1 | -2.6 | 0.7 | -1.4 | 17098* | 6.1
Cc1cccc(OC(C)C(=O)N2CCCc3ccccc32)c1 (stereo not drawn) | 0.3 | 0.5 | -1.4 | -6.8 | 2481 | -5.6
CCOC(=O)C1=C(C)NC(=O)NC1c1ccc(Cl)cc1Cl (stereo not drawn) | 3.0 | -7.8 | 0.3 | 2.5 | 20836* | 6.9
COc1ccc(CNC(=O)CN2C(=O)NC(C)(c3cccc(Br)c3)C2=O)cc1 (stereo not drawn) | -1.0 | 7.7 | 0.5 | 27.9 | 3901 | 2.5
COc1cc2[nH]c(=O)n(CCCCCC(=O)N3CCN(c4ccccc4)CC3)c(=O)c2cc1OC | 5.6 | -1.5 | -0.1 | 8.7 | 19560* | 0.7
Cc1cc(C(F)(F)F)nn1Cc1n[nH]c(=S)n1-c1ccc(Cl)cc1 | 0.5 | 2.8 | 0.2 | 1.0 | 19410* | 2.4
CCCC1=C(C(=O)OCC)C(/C=C/c2ccccc2)n2ncnc2N1 (stereo not drawn) | ? | 0.6 | 1.3 | -6.3 | 21846* | 0.9
O=C(Nc1ccc2c(c1)OCO2)c1ccc(CN2CCOCC2)cc1 | -0.3 | -4.3 | -0.7 | -12.6 | 8309 | 5.9
COc1cccc(N2C(=O)C(c3ccccc3)=C(c3nc4ccccc4s3)C2NC(C)=O)c1 (stereo not drawn) | ? | -0.2 | 1.0 | 3.4 | 21453* | -8.9
Cc1ccc(S(=O)(=O)Nc2cccc(C(=O)NCc3ccc(S(N)(=O)=O)cc3)c2)cc1 | 0.8 | 4.0 | 2.2 | -11.8 | 3961 | 14.3
O=C(O)CC1(CC(=O)N2CCC(C(=O)O)CC2)CCCC1 | 0.2 | 8.3 | 0.2 | 8.3 | 2739 | 11.4
COC(=O)Nc1ccc2c(c1)N(C(=O)CCN1CCN3CCCC3C1)c1ccccc1CC2 (stereo not drawn) | 1.0 | 4.2 | 13.1 | ? | 4356 | 7.5
O=C(Nc1ccc(CN2CCOCC2)cc1)c1ccc(-c2cccc(Cl)c2)o1 | 0.2 | -1.0 | 1.0 | 0.0 | 20353* | -2.5
COc1ccc(C(=O)NC(=S)Nc2ccc3[nH]c(=O)[nH]c3c2)c(OC)c1 | 1.8 | 1.9 | -2.5 | 10.7 | 5334 | -17.6
CCC(=O)Nc1c(C)c(CC)nc2ccccc12 | -3.1 | -7.8 | -1.7 | -1.8 | 16775* | -17.7
